Screens deposited in PubChem by several laboratories.
Rows were chosen to be rich in hits. Some 1.4% of all compounds tested hit in one or more screens of this group.
IDE act = activators of human insulin-degrading enzyme in cells. P14735. HEK cells, FAbeta-B cleavage, fluorescence polarization; 0% vehicle, 100% cell-free pure enzyme wells. activation, % at 5.96 µM. actives 0.073% (n = 340,000);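 active = activation above the mean of all tested compounds plus 3 SD, set per screening campaign, cut at about 17% in these data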
TPT1 inhibitor = C. albicans TPT1 enzyme inhibition; recombinant caTPT1, FP RNA substrate dephosphorylation; inhibition, % at 5 µM; actives 0.81% (n = 300,000);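 active = inhibition above the mean of all tested compounds plus 3 SD, set per screening campaign, cut at about 24% in these data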
HNF4A DNA FP = change in binding of human HNF4 alpha to DNA; HNF4a-FITC DNA binding, fluorescence polarization, 1 h; activity change, % at 10 µM; actives 0.3% (n = 360,000); in the data active = activity change above about 30%, passing the limit was not always enough
Target sequence (P41235 whole entry, looked up): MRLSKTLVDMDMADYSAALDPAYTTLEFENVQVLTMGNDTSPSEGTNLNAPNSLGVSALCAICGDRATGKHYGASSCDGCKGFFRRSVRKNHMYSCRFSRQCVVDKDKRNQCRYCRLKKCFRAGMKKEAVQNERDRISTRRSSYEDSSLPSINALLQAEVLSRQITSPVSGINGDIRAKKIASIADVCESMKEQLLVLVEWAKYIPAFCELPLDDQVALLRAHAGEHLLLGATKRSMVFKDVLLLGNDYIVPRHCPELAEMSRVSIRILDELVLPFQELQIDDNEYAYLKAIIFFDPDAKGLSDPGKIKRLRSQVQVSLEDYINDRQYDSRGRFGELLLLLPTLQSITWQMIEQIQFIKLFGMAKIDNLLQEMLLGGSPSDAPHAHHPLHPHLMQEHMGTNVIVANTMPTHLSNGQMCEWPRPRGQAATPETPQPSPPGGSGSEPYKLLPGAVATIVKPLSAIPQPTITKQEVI
IDE cell inh = inhibitors of human insulin-degrading enzyme in cells; P14735; HEK cells, FAbetaB cleavage, fluorescence polarization; inhibition, % at 5.59 µM; actives 0.41% (n = 320,000); AID 434962;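 active = percent inhibition above the average of all tested compounds plus 3 SD, set per screening campaign, cut at about 16% in these data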;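 also: IDE supplied by intact live HEK cells; FP after avidin binding of uncleaved biotin substrate so inhibition keeps polarization high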
CRFR2-BP ag = agonists of human CRF-binding protein/CRF-R2 receptor complex; AID 588473; activation, % at 13.2 µM; actives 0.46% (n = 350,000); HEK293 CRF-R2/CRF-BP, calcium dye fluorescence (FLIPR); percent of saturating CRF peptide response;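 active = activation of at least 50%, plus an integration ratio under a set limit after plate pattern correction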
Hits are given with their value; – = inactive; · = no result given.

SMILES	IDE act	TPT1 inhibitor	HNF4A DNA FP	IDE cell inh	CRFR2-BP ag
CC1(C)C[C@H]2C3=CCC4[C@@]5(C)CC[C@H](O[C@@H]6O[C@H](C(=O)O)[C@@H](O)[C@H](O)[C@H]6O)[C@@](C)(CO)C5CC[C@@]4(C)[C@]3(C)C[C@H](O)[C@@]2(CO)[C@@H](O)[C@@H]1O (some centres not stated)	–	·	–	–	–
CCOc1ccc(NC(=O)c2cccc(S(=O)(=O)NCc3cccnc3)c2)cc1	·	·	–	·	–
C/C=C(/C)C(=O)OC1CC(C)(C)C[C@H]2C3=CC[C@@H]4[C@@]5(C)CCC(O[C@@H]6O[C@@H](C(=O)O)[C@@H](O)C(O[C@@H]7OC[C@H](O)[C@@H](O)[C@@H]7O[C@@H]7OC(CO)C(O)[C@@H](O)[C@@H]7O)C6O[C@@H]6OC(CO)C(O)C(O)C6O)[C@@](C)(CO)[C@@H]5CC[C@]4(C)[C@]3(C)CC(O)[C@@]12CO (some centres not stated)	–	·	–	–	112
CC(=NO)c1ccc2c(c1)Cc1cc([N+](=O)[O-])ccc1-2	–	·	–	·	–
COc1ccc2c(c1)c(CC(=O)Nc1cc(C)ccc1C)c(C)n2C(=O)c1ccc(Cl)cc1	–	–	–	–	89
C=CCn1c(NC(=O)c2ccccc2Cl)c(C#N)c2nc3ccccc3nc21	–	–	64	–	–
CCCCn1c(N)c(N(CCOC)C(=O)CCNC(=O)c2ccc(Br)cc2)c(=O)[nH]c1=O	–	–	–	–	–
COc1ccc(-n2c(SCC(=O)NCc3ccco3)nc3sc4c(c3c2=O)CCN(C)C4)cc1	–	–	–	–	–
CN1CCC(=NNC(=O)C(=O)Nc2cccc(Br)c2)CC1	–	–	31	–	–
COC(=O)CNC(=O)COC(=O)C(Cc1ccccc1)NC(=O)c1ccco1 (configuration not stated)	–	–	–	–	55.4
CC[n+]1c(/C=C/c2c[nH]c3ccccc23)ccc2cc(C)ccc21	·	·	·	·	271
COc1cc(/C=C2/CCc3ccccc3C2=O)cc(OC)c1OC	–	–	–	–	–
O=c1[nH]c(C2CCN(S(=O)(=O)c3ccccc3)CC2)nc2c1nnn2Cc1ccccc1	–	–	–	–	–
CCOc1ccc(NC(=O)C/C(C)=N/NC(=O)c2cnccn2)cc1	–	·	–	·	–
Cc1ccc(C)c(S(=O)(=O)N2CCN(C(=O)CCCc3c[nH]c4ccccc34)CC2)c1	–	–	–	–	–
CC1(c2ccc([N+](=O)[O-])cc2)NC(=O)N(CC(=O)c2ccc3c(c2)OCO3)C1=O (configuration not stated)	–	–	–	–	60.3
CC(C)CC(=NNC(=O)c1ccncc1)c1cc(Cl)ccc1O	–	·	–	·	150
Cc1ccc(OCC(=O)N(C)CC(=O)Nc2ccc(Cl)c(C(F)(F)F)c2)c([N+](=O)[O-])n1	–	·	–	–	–
CCOC(=O)c1ccc(NC(=S)N2CCSC2c2ccc(Br)cc2)cc1 (configuration not stated)	–	–	–	–	101
CCCCCCCCN1C(=O)[C@H](CC(=O)NCc2ccc(C)o2)C[C@@]2(C(=O)OCC)CCC=C12	·	·	–	·	·
NC(=Nc1ccccc1)Nc1ccccc1	–	–	–	–	147
CCOC(=O)c1sc(NC(=S)NC(=O)c2cccc(OC)c2)nc1C	–	–	–	–	58
O=C(NN=C1CCCC1)c1sc2ccccc2c1Cl	–	–	–	–	–
COc1cccc(CN2CCN(Cc3cc4ccccc4[nH]3)CC2CCO)c1 (configuration not stated)	–	–	–	–	57
Cc1[nH]c2ccccc2c1/C=N/NC(=O)c1cccc([N+](=O)[O-])c1	·	–	–	–	–
SMILES	IDE act	TPT1 inhibitor	HNF4A DNA FP	IDE cell inh	CRFR2-BP ag
CCOc1cc(/C=C(\C#N)C(=O)Nc2ccccn2)ccc1O	–	–	–	–	–
O=C(O)c1ccc(N=Cc2c(O)ccc3ccccc23)cc1	–	–	–	–	–
COc1ccc(Cc2nc3ccccc3n2CC(=O)N/N=C/c2ccc(C)cc2O)cc1OC	–	–	39	–	–
COCCCNC(=O)C[C@@H]1C[C@@]2(C(=O)OC)CC(C)(C)CC=C2N(Cc2ccccc2)C1=O	·	·	–	·	·
O=C(O)CC12CC3CC(C1)CC(n1ncc(NCc4ccc5c(c4)OCO5)c(Cl)c1=O)(C3)C2	·	–	·	–	·
CCOc1ccc(N=C2NC(=O)SC2CC(=O)OC)cc1 (configuration not stated)	–	–	–	–	–
CC1CCCCN1c1cc(C#N)c(C#N)cc1[N+](=O)[O-] (configuration not stated)	–	–	–	–	–
Nc1nonc1-n1nnc(C(=O)N/N=C/c2cccc(Cl)c2)c1CSc1ccc(Cl)cc1	–	–	–	–	–
CC(C)NC(=S)N(C)C1(c2ccccc2Cl)CCCCC1=O (configuration not stated)	–	–	–	–	–
CCOc1ccc(CN(C)C(=O)c2cc(S(=O)(=O)N3CCCC3)ccc2C)cc1	–	·	–	–	–
Cc1c(C(=O)N2CCOCC2)cc(C(C)(C)C)n1-c1ccccc1	–	–	–	–	–
O=c1oc2ccc(Cl)cc2nc1/C=C(\O)c1cccs1	–	–	54.5	–	–
CCOc1ncccc1C(=O)N1CCN(c2ccc(C(F)(F)F)cn2)CC1	–	–	91	–	–
